The structures appear in SMILES notation. About 83,000 compounds went through this panel and 20% of them were active in at least one assay; those are over-represented in the sample as a whole.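 Note: values are percent growth. 100 is the growth of untreated cells, values between 100 and 0 indicate rising inhibition; between -100 and 0 indicates cell death.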 Unmarked numbers belong to inactive results. Calls of active or inactive are those of the source. Rule for the calls: active = growth percent below 10; inactive = the rest.

Some test systems named below: NCI-H23 lung; NCI-H226 lung; NCI-H322M lung; HOP-62 NSCLC; NCI-H460 lung; HOP-92 NSCLC; NCI-H522 lung; A549/ATCC NSCLC; 786-0 renal; COLO 205 colon; DU-145 prostate; K-562 leukemia; MALME-3M melanoma; MDA-MB-231 breast; RXF 393 renal; SF-268 CNS; SF-295 CNS; SF-539 CNS; UACC-257 melanoma; M14 melanoma.
Assay in all cases: NCI-60 one-dose screen, 48 h (100 = growth as untreated, 0 = no growth, -100 = all killed)
Holding throughout (settings): 10 µM unless noted

`CC[C@H](NC(=O)[C@H]1CCCCN1C)C(=O)N(C)[C@H](C[C@@H](OC(C)=O)c1nc(C(=O)N[C@@H](Cc2ccccc2)C[C@H](C)C(=O)O)cs1)C(C)C`: the growth in the assay on NCI-H23 lung was 23%; in the assay on NCI-H226 lung it was 65.7%; in the assay with NCI-H322M lung, 46.6%; in the assay on HOP-62 NSCLC, 25.4%; in the assay on NCI-H460 lung it was 2.71% (active); in the assay with HOP-92 NSCLC, 46%. Besides, the growth in the assay on NCI-H522 lung was -19.9% (active); with A549/ATCC NSCLC, 10.4%; with 786-0 renal, 10.8%; in the assay on COLO 205 colon, -54.5% (active); with DU-145 prostate, 0.513% (active); with K-562 leukemia, 6.94% (active). Moreover, the growth with MALME-3M melanoma is 76%; in the assay with MDA-MB-231 breast, 9.34% (active); in the assay on RXF 393 renal it was 43.2%; in the assay with SF-268 CNS, 30.2%; in the assay with SF-295 CNS, 0.548% (active); in the assay with SF-539 CNS, -12.1% (active). In addition, the growth with UACC-257 melanoma is 52.9%; with M14 melanoma, -10.4% (active).
For the compound `COc1ccc(C(=O)c2cc(OC)c(OC)c(OC)c2)cc1OC(C)=O`, the growth with NCI-H23 lung was 31%; in the assay with NCI-H226 lung it was 102%; in the assay on NCI-H322M lung, 42%; in the assay with HOP-62 NSCLC, 25.2%; in the assay on NCI-H460 lung it was 7.92% (active); in the assay with HOP-92 NSCLC, 50.9%. Further, the growth is 10.3% with NCI-H522 lung; 22.4% with A549/ATCC NSCLC; 26.5% in the assay on 786-0 renal; 16.3% with COLO 205 colon; 4.78% (active) in the assay on DU-145 prostate; 10.4% in the assay with K-562 leukemia. Also, the growth in the assay on MALME-3M melanoma is 78%; with MDA-MB-231 breast, 33.8%; with RXF 393 renal, 49.3%; in the assay on SF-268 CNS, 41.9%; in the assay on SF-295 CNS, 15.4%; with SF-539 CNS it was 6.23% (active). The growth is 55.7% in the assay on UACC-257 melanoma and 4.11% (active) with M14 melanoma.
Turning to `CCN1C(=O)C(=C/C=C/c2ccccc2)C(=O)N(CC)C1=O`, the growth with NCI-H23 lung was 95.5%; in the assay with NCI-H226 lung, 94.5%; in the assay with NCI-H322M lung it was 104%; in the assay on HOP-62 NSCLC, 97.8%; in the assay with NCI-H460 lung, 77.8%; in the assay on HOP-92 NSCLC it was 116%. Also, the growth was 73.3% with NCI-H522 lung; 101% in the assay on A549/ATCC NSCLC; 106% in the assay on 786-0 renal; 93.8% in the assay with COLO 205 colon; 76.4% with DU-145 prostate; 79.4% with K-562 leukemia. For the same compound, the growth in the assay on MALME-3M melanoma was 82.5%; in the assay with MDA-MB-231 breast it was 86.4%; in the assay with RXF 393 renal, 109%; in the assay on SF-268 CNS, 72.5%; in the assay with SF-295 CNS, 105%; in the assay on SF-539 CNS, 109%. Moreover, the growth with UACC-257 melanoma was 93.9%; in the assay with M14 melanoma, 82.5%.
Turning to `Clc1cccc(NCOOC2(OOCNc3cccc(Cl)c3)CCCCCC2)c1`, the growth with NCI-H23 lung was 69%; in the assay with NCI-H226 lung, 102%; in the assay on NCI-H322M lung, 96.2%; in the assay with HOP-62 NSCLC it was 87.4%; in the assay on NCI-H460 lung it was 102%; in the assay on HOP-92 NSCLC, 57.5%. Moreover, the growth with NCI-H522 lung is 81.6%; in the assay with A549/ATCC NSCLC, 92.8%; in the assay with 786-0 renal, 47.3%; with COLO 205 colon it was 113%; with DU-145 prostate, 103%; in the assay on K-562 leukemia, 32.6%. In addition, the growth is 97% in the assay with MALME-3M melanoma; 103% with MDA-MB-231 breast; 114% in the assay on RXF 393 renal; 94.3% with SF-268 CNS; 90.4% with SF-295 CNS; 86.8% in the assay on SF-539 CNS. For the same compound, the growth in the assay on UACC-257 melanoma is 112%; with M14 melanoma, 97.3%.
For the compound `CC(=O)Nc1ccc(NC(=O)c2ccc([As](O)O)cc2)cc1`, the growth in the assay with NCI-H23 lung was 103%; with NCI-H226 lung, 116%; with NCI-H322M lung, 118%; with HOP-62 NSCLC, 131%; with NCI-H460 lung, 104%; in the assay on HOP-92 NSCLC, 112%. For the same compound, the growth is -2.06% (active) in the assay on NCI-H522 lung; 114% in the assay on A549/ATCC NSCLC; 107% in the assay on 786-0 renal; 108% in the assay on COLO 205 colon; 108% in the assay with DU-145 prostate; 33.1% with K-562 leukemia. Besides, the growth in the assay with MALME-3M melanoma is 113%; in the assay with MDA-MB-231 breast it was 88.3%; in the assay on RXF 393 renal, 47.6%; in the assay with SF-268 CNS, 109%; in the assay with SF-295 CNS, 118%; in the assay on SF-539 CNS, 88.8%. Moreover, the growth was 104% in the assay on UACC-257 melanoma and 101% in the assay with M14 melanoma.
On to `COc1ccc(N(CC(=O)NCCC[Te]c2ccccc2)C(=O)CNC(=O)OC(C)(C)C)cc1`, for which the growth was -15.5% (active) in the assay with NCI-H23 lung; 1.45% (active) in the assay with NCI-H226 lung; -6.97% (active) in the assay with NCI-H322M lung; 1.88% (active) with HOP-62 NSCLC; -23.9% (active) with NCI-H460 lung; -19.9% (active) in the assay with HOP-92 NSCLC. The growth in the assay with NCI-H522 lung was -0.481% (active); with A549/ATCC NSCLC it was -9.26% (active); in the assay on 786-0 renal, 73.3%; in the assay on COLO 205 colon it was 86.9%; in the assay on DU-145 prostate, 48.9%; with K-562 leukemia, 97%. Also, the growth in the assay with MALME-3M melanoma is 137%; with MDA-MB-231 breast it was 1.63% (active); in the assay on RXF 393 renal, 114%; with SF-268 CNS it was 24.2%; in the assay with SF-295 CNS, -10.8% (active); with SF-539 CNS, -9.65% (active). The results for the growth with UACC-257 melanoma and in the assay on M14 melanoma were 109% and 9.09% (active), respectively.
`C[C@]12C[C@@H](CO)[C@H](O)C[C@@H]1CC[C@@H]1[C@@H]2CC[C@]2(C)[C@@H](O)CC[C@@H]12`: the growth is 102% in the assay on NCI-H23 lung; 102% with NCI-H226 lung; 91.1% in the assay with NCI-H322M lung; 107% with HOP-62 NSCLC; 106% in the assay with NCI-H460 lung; 87.3% with HOP-92 NSCLC. For the same compound, the growth in the assay on NCI-H522 lung was 77.7%; in the assay with A549/ATCC NSCLC it was 99.7%; in the assay with 786-0 renal, 102%; in the assay with COLO 205 colon, 108%; with DU-145 prostate it was 106%; in the assay on K-562 leukemia it was 74.7%. In addition, the growth was 90.6% in the assay on MALME-3M melanoma; 111% in the assay with MDA-MB-231 breast; 113% in the assay with RXF 393 renal; 103% in the assay on SF-268 CNS; 113% in the assay on SF-295 CNS; 95.8% in the assay on SF-539 CNS. The growth with UACC-257 melanoma was 90.4%; with M14 melanoma, 103%.
